Experimental findings from PubChem BioAssay AID1259343 (VanderVen Lab, College of Veterinary Medicine, Cornell …, 2017) are described below.

Among all 6,200 compounds or so, about 2,900 (47%) were called active. So high a share suggests a set chosen from earlier hits. Some of the results follow. Values without a mark were called inactive. Rule as the data show it: active = inhibition above about 50%; inactive = the rest.

The test is described as follows: Mycobacterium tuberculosis growth inhibition, primary screen (AID 1259343). To be noted: inhibition: at 10 µM, active compounds read high; outcome: 10 uM.
Consider `CN(C)C(CNC(=O)c1ccc(C(F)(F)F)cc1)c1c(F)cccc1Cl` (stereo not given), for which the inhibition – broadly, the change of the read-out against control, counted positive when it falls – is 8.7%.

`Fc1ccccc1CNCC1(c2ccnc(-c3ccc(Cl)cc3)c2)CC1`: the inhibition was 44%.

In the case of `Cc1nc2ccc(N)cc2s1`, the inhibition is 94.6% (active).

Take `Cc1cc2n(c1)CCn1c(C)ccc1-2`: the inhibition is -18.7%.

On to `Cc1ccc(-c2nnc(SCC(=O)NC3CC3)o2)cc1`, for which the inhibition was -24.4%.

As to `CN(Cc1cnn(-c2ccc(F)cc2)c1)c1nncc(-c2ccccc2)n1`, the inhibition result is “inactive”.

Consider `CC(C)c1ccc(C2NC(=O)C(O)=C2C(=O)c2cccs2)cc1` (stereo not given), for which the inhibition is 29%.

For `COc1cccc(C(=O)Nc2ccc(S(=O)(=O)C(F)F)cc2)c1`, the inhibition was -1.65%.

For the compound `COc1ccc(OC)c2c1CN(C1CCCc3ccccc31)CC2O` (stereo not given), the inhibition is 95.8% (active).

In the case of `O=[N+]([O-])c1ncc[nH]1`, the inhibition is 43.1%.

Consider `O=C(NCc1ccc(OC(F)F)cc1)c1ccc(Cl)cc1`, for which the inhibition was 85.9% (active).

`Cc1cc(C)c(NC(=O)c2cc(C)nc3c2cnn3C(C)C)c(C)c1`: the inhibition was 59.8% (active).

As for `O=C(NCCc1ccc2c(c1)OCCO2)C12CC3CC(CC(C3)C1)C2`, the inhibition was 45.1%.

Consider `CC(C)c1cc(=O)n2[nH]cc(-c3ccccc3)c2n1`, for which the inhibition is -1.37%.

For `O=C(C1COc2ccccc2O1)N1CCc2onc(-c3cccc(F)c3)c2C1` (stereo not given), the inhibition was 10.6%.

`CN(C)N=Nc1nc[nH]c1C(N)=O`: the inhibition was 70% (active).

Regarding `CCCc1cc(=O)[nH]c(-n2nc(C)cc2NC(=O)Cc2ccccc2)n1`, the inhibition was 99.9% (active).

As to `Clc1c(CSc2nc3ccccc3s2)nc2ncccn12`, the inhibition is 77.3% (active).

Take `CN(CCNC(=O)C1(C)CC1(Cl)Cl)C1CC1` (stereo not given): the inhibition was -9.78%.

As for `O=C(c1cnc2cc3c(cc2c1)OC1(CCCC1)O3)c1ccccc1O`, the inhibition is -7.11%.

For the compound `Cc1ccc(NC2CCCN(C(=O)C3CCCCC3)C2)cc1C` (stereo not given), the inhibition was 49%.

Consider `CC(NCc1nnc(-c2cccc(Br)c2)o1)c1cccc(F)c1` (stereo not given), for which the inhibition was -7.48%.

For the compound `CC(=O)NCCC1CCN(c2nncc(-c3ccc(Cl)cc3)n2)CC1`, the inhibition is 38%.

Consider `O=C(CC(Nc1ccc2ccccc2c1)c1ccncc1)c1ccccc1` (stereo not given), for which the inhibition is 88.8% (active).

For `Cc1cc(C)nc(Nc2nc(C(N)Cc3ccc(Cl)cc3)cs2)n1` (stereo not given), the inhibition was 73.2% (active).

As to `O=C(Nc1ccc(Oc2ccccc2F)cc1)C1CCN(C(=O)C2=CCCC2)CC1`, the inhibition is 90.8% (active).

Take `c1csc(-c2nnc(CON=C3c4ccccc4-c4ccccc43)o2)c1`: the inhibition was 26.7%.

On to `COCC(C)NC(=O)c1cccc(Oc2cccc(C(F)(F)F)c2)c1` (stereo not given), for which the inhibition was 38.2%.

Consider `CN(Cc1nc2ccccc2c(=O)[nH]1)C(=O)c1cccc(Cl)c1Cl`, for which the inhibition was 44.4%.

Take `Cc1cc(C)c2nc(N3CCNCC3)sc2c1`: the inhibition was 97.1% (active).

For `O=C(NS(=O)(=O)c1ccc2c(c1)OCCCO2)c1ccc(F)cc1`, the inhibition is -7.16%.

`C=CCNC(=O)c1cccc(I)c1`: the inhibition is -37.8%.

Turning to `CCC(CC)NC(=O)c1ccc(N2CCCCC2)c([N+](=O)[O-])c1`, the inhibition is 96.8% (active).

On to `O=S(=O)(Nc1cc(F)ccc1F)c1ccc(Cl)cc1F`, for which the inhibition was 64.4% (active).

Consider `CC(NC(=O)c1cc(Cl)ccc1F)c1ccc(Cl)s1` (stereo not given), for which the inhibition was 41.4%.

On to `CC(C)(C)c1ccc(C(=O)N2CCC2(C)C(=O)Nc2cccc3c2CCCC3)cc1` (stereo not given), for which the inhibition was 0.45%.

On to `C1=C(CCNc2nncc(-c3ccccc3)n2)CCCC1`, for which the inhibition was 61.1% (active).

In the case of `O=C(NCc1ccc(Oc2ccc(F)cc2)cc1)C1CC=CCC1` (stereo not given), the inhibition was 88.9% (active).

Turning to `COc1ccc(-c2cc(C(=O)NCCN3CCCCC3)nc3c(-c4ccccc4)c(C)nn23)cc1`, the inhibition is 38.1%.

`CC(c1nnc(-c2ccccc2)o1)N(C)CC12CC3CC(CC(C3)C1)C2` (stereo not given): the inhibition was -23%.

In the case of `Cc1nc(SCC(=O)N2CCCCC2C)c2c3c(sc2n1)CCCC3` (stereo not given), the inhibition was 51.5% (active).

On to `O=C1c2ccccc2S(=O)(=O)N1c1ccc(Cl)cc1`, for which the inhibition was 60.5% (active).

For the compound `Cc1nc(SCC(=O)c2cccs2)c2c3c(sc2n1)CCCC3`, the inhibition was -1.14%.

In the case of `CCOc1ccc(NC(=O)C(C)Sc2nc(N)cc(N)n2)cc1` (stereo not given), the inhibition is 86% (active).

For `Fc1ccc(C2C=C(c3cccs3)Nc3nnnn32)cc1` (stereo not given), the inhibition is 51% (active).

Consider `COc1cccc(C=NNC(=O)c2cc(-c3ccc(Cl)s3)[nH]n2)c1`, for which the inhibition is 68% (active).

Turning to `Cc1cc(=O)[nH]c2sc(C(=O)Nc3ccc(Br)cc3)c(N)c12`, the inhibition is 79.5% (active).

As to `OCC1CCCN(c2ncnc3sc4c(c23)CCCC4)C1` (stereo not given), the inhibition was 20.6%.

As for `CCc1c(C)nc(-n2nc(C)cc2NC(=O)c2ccccc2)[nH]c1=O`, the inhibition was -16.5%.

Regarding `Cn1c(=NN=CC(Br)=Cc2ccccc2)sc2ccccc21`, the inhibition is 88.2% (active).

Regarding `CCOP1(=S)C(=C2N(C)c3ccccc3C2(C)C)C=NN1c1ccccc1` (stereo not given), the inhibition was 27.1%.

As for `Cc1cn(Cc2csc(C(C)C)n2)cc1C#N`, the inhibition is 1.23%.

For `O=C(O)Cc1cc(-c2ccc3c(c2)OCCO3)on1`, the inhibition is 73.2% (active).

Turning to `CC1CCC2(CC1)Oc1ccccc1C1CC(c3ccccc3)=NN12` (stereo not given), the inhibition is 55.7% (active).

Consider `COC(=O)c1ccc(COc2ccc(C3C4=C(Nc5nnnn53)C(C(C)(C)C)CCC4)cc2)cc1` (stereo not given), for which the inhibition is 88.6% (active).

On to `Cc1cc(C)c(-c2nc3cc(NC(=O)c4cccs4)ccc3o2)c(C)c1`, for which the inhibition was 42.8%.

`O=c1c2c(nc3c(-c4cccc5ccccc45)c[nH]n13)CCC2`: the inhibition was 88.6% (active).

In the case of `FC(F)(F)COCCCn1nnc(-c2ccsc2)n1`, the inhibition was 79.5% (active).

Take `O=C(NCC1Cc2ccccc2O1)c1ccc(Cl)s1` (stereo not given): the inhibition was 53.1% (active).

As for `COc1ccc(-c2nc(Nc3ccc(F)cc3)c3ccccc3n2)cc1`, the inhibition is 26.9%.

For the compound `O=C(Cn1cnc([N+](=O)[O-])n1)Nc1cc(Oc2cccc(Cl)c2)cc([N+](=O)[O-])c1`, the inhibition was -2.49%.

Regarding `COc1ccc(-c2cnnc(N3CCC(c4ccccc4Cl)C3)n2)cc1` (stereo not given), the inhibition entry is “inactive”.

As for `COC(=O)c1ccc(-c2noc(CN3CCCN(C(=O)c4ccco4)CC3)n2)cc1`, the inhibition was 84.3% (active).

Consider `Clc1ccc(Cn2ncc3c(N4CCCCC4)ncnc32)cc1`, for which the inhibition is 67.1% (active).

With `Nc1ccc2c(c1)C(=O)NCC2`, the inhibition was 61.7% (active).
